Assay [1] concerns the target Glucocorticoid receptor (Homo sapiens) (UniProt P04150). Put plainly: qHTS assay for small molecule agonists of glucocorticoid receptor signaling (AID 588532; active means well fitted curve in the direction sought with a large enough effect in the signal ratio, with a control signal flat; the % refers to the signal ratio;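 further: 100% = dexamethasone at 0.1 µM and 0% = DMSO only wells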). The settings on record: HeLa MMTV-bla, beta-lactamase ratio, agonist, 18 h; active compounds read high; percent of dexamethasone control, DMSO zero. In a few lines: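 Agonist-mode qHTS: GRE-driven beta-lactamase in HeLa cells exposed 18 h to titrated compounds (up to 92 uM), then CCF4 ratio read after 2 h at RT; Hill-fitted EC50, efficacy relative to 0.1 uM dexamethasone.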
(In general: qHTS replaces the single test concentration by a dilution series.)

For assay [2], the target named is Tumor necrosis factor (Homo sapiens) (UniProt P01375). The assay is described as follows: qHTS assay to identify small molecules that stimulate Tumor Necrosis Factor-alpha (TNF-alpha) secretion (AID 651757; active means well fitted curve in the direction sought with a large enough effect in the signal ratio; the % refers to the signal ratio; further: 0% is about no effect). As to conditions: Human cells, HTRF 665/615 ratio; series mostly up to 92.2 µM. An outline of the steps:
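Secreted TNF-alpha from compound-treated THP-1 cells (17 hrs, 37 C) was quantified with a homogeneous time-resolved fluorescence antibody assay.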

Assay [3] in a line: qHTS assay for environmental chemicals that activate the Aryl hydrocarbon Receptor (AhR) signaling pathway (AID 651777). Further: % of control where 0% means no effect; nearly all actives have a fitted effect of over 15% in size. As to conditions: 1A2-DRE human hepatoma cells, luciferase, 24 h; activation: active compounds read high. An outline of the steps:
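Induction of CYP1A2 transcription through AhR is detected by luciferase in 1A2-DRE hepatoma cells. Compounds or DMSO act for 24 hr at 37 C before a 30 min One-Glo step at room temperature.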

Assay [4] is described as follows: Cell Viability - LYMP2-001 (AID 921). Further: nearly all actives have a fitted effect of over 70% in size. Further: potency means the concentration at half of the fitted maximal effect. The settings on record: LYMP2-001 lymphoblastoid cell viability; series mostly up to 92.2 µM. In a few lines: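 Human lymphoblastoid LYMP2-001 cells, 2500 per well, in complete medium, treated 24 h at 37 C. Viability from cellular ATP by CellTiter-Glo luminescence; AC50 from Hill-equation fits of qHTS concentration-response.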

A short description of assay [5]: MultiTox-Fluor Cytotoxicity Assay - LYMP1-003 - Dead Cells (AID 961). Further: nearly all actives have a fitted effect of over 70% in size. Further: potency means the concentration at half of the fitted maximal effect. As to conditions: LYMP1-003 lymphoblastoid cells, dead-cell protease fluorescence; series mostly up to 92.2 µM. In a few lines: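 LYMP1-003 human lymphoblastoid cells (2500/well) exposed to compound 16 h at 37 C in complete medium; dead-cell protease read with bis-AAF-R110 fluorescence (Ex/Em 485/520) after 60 min at room temperature. Normalized to DMSO and 15 uM tetraoctylammonium bromide; AC50 from Hill fit.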

Assay [6] in a line: Cell Viability - LYMP2-004 (AID 966). Further: nearly all actives have a fitted effect of over 65% in size. Further: potency means the concentration at half of the fitted maximal effect. As to conditions: LYMP2-004 lymphoblastoid cell viability, qHTS; series mostly up to 92.2 µM. An outline of the steps:
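Acute toxicity is scored as a concentration-dependent drop in intracellular ATP, quantified by luciferase luminescence, in human lymphoblastoid cells exposed to compound for 24 hr. AC50 derives from Hill-equation modelling.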

Assay [7] in a line: Cell Viability - LYMP2-019 (AID 973). Further: nearly all actives have a fitted effect of over 55% in size. Further: potency means the concentration at half of the fitted maximal effect. As to conditions: LYMP2-019 lymphoblastoid cell line viability; series mostly up to 92.2 µM. In a few lines:
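Cells plated at 2500/well and allowed 5 hr at 37 C before compound addition. After 24 hr incubation, CellTiter-Glo reagent was added, plates sat 30 min at room temperature, and luminescence was recorded.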

A short description of assay [8]: Cell Viability - LYMP2-008 (AID 980). Further: nearly all actives have a fitted effect of over 60% in size. Further: potency means the concentration at half of the fitted maximal effect. The settings on record: LYMP2-008 lymphoblastoid cell viability, qHTS; series mostly up to 92.2 µM. In a few lines: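 Acute cytotoxicity is scored as concentration-dependent loss of cellular ATP in a human lymphoblastoid line after 24 hr treatment at 37 C. ATP is quantified by luciferase luminescence.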
Assay [9] in a line: Cell Viability - LYMP2-016 (AID 984).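 Further: cells exposed to compound for 24 hours at 37 °C; nearly all actives have a fitted effect of over 55% in size.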 Further: potency means the concentration at half of the fitted maximal effect. As to conditions: LYMP2-016 lymphoblastoid cell viability, qHTS; series mostly up to 92.2 µM. In a few lines: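 Human lymphoblastoid LYMP2-016 cells, 2500 per well, treated with compounds for 24 h at 37 C. Viability read as intracellular ATP by CellTiter-Glo luminescence after 30 min at room temperature; AC50 from Hill fits of concentration-response.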

The nature of assay [10]: Cell Viability - LYMP2-018 (AID 985).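 Further: compound exposure lasted 24 hr at 37 °C; nearly all actives have a fitted effect of over 50% in size.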 Further: potency means the concentration at half of the fitted maximal effect. The settings on record: LYMP2-018 lymphoblastoid cells, viability (qHTS); series mostly up to 92.2 µM. An outline of the steps:
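Acute cytotoxicity is scored as a concentration-dependent drop in intracellular ATP after 24 hr exposure of the lymphoblastoid line in complete culture medium, measured by luciferase luminescence. Potency is expressed as AC50 from Hill modelling.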

The nature of assay [11]: Cell Viability - LYMP2-020 (AID 986). Further: nearly all actives have a fitted effect of over 55% in size. Further: potency means the concentration at half of the fitted maximal effect. As to conditions: series mostly up to 92.2 µM. An outline of the steps: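 Acute cytotoxicity in a human lymphoblastoid line is scored as a concentration-dependent fall in cellular ATP after 24 hr at 37 C in complete medium. The positive control is tetraoctylammonium bromide, and potency is given as Hill-fit AC50.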
The nature of assay [12]: Cell Viability - LYMP2-022 (AID 987). Further: nearly all actives have a fitted effect of over 55% in size. Further: potency means the concentration at half of the fitted maximal effect. The settings on record: LYMP2-022 lymphoblastoid cell viability; series mostly up to 92.2 µM. An outline of the steps:
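Acute toxicity in a human lymphoblastoid line is scored as decreased intracellular ATP after 24 hr compound treatment at 37 C. ATP is measured by CellTiter-Glo luminescence; curves are fitted with the Hill equation to give AC50.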

Assay [13] can be described thus: Cell Viability - LYMP2-024 (AID 988). Further: nearly all actives have a fitted effect of over 60% in size. Further: potency means the concentration at half of the fitted maximal effect. As to conditions: LYMP2-024 lymphoblastoid cell viability; series mostly up to 92.2 µM. In a few lines:
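Acute toxicity is measured as concentration-dependent loss of intracellular ATP in a human lymphoblastoid line treated 24 hours at 37 C. Luciferase luminescence quantifies ATP; AC50 values come from standard Hill-equation modelling.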

Assay [14] in a line: Cell Viability - LYMP1-002 - Assay at 40 hr (AID 994). Further: nearly all actives have a fitted effect of over 60% in size. Further: potency means the concentration at half of the fitted maximal effect. The settings on record: LYMP1-002 lymphoblastoid cell viability; series mostly up to 92.2 µM. An outline of the steps: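 Viability in the human lymphoblastoid line was measured as intracellular ATP via CellTiter-Glo after 40 hr compound exposure. Tetraoctylammonium bromide served as positive control.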
Assay [15] is described as follows: qHTS assay for small molecule agonists of the antioxidant response element (ARE) signaling pathway (AID 651741; active means well fitted activation curve with a large enough effect in the signal ratio; the % refers to the signal ratio; further: potency means the concentration at half of the fitted maximal effect). As to conditions: HepG2 ARE-bla reporter, beta-lactamase FRET ratio, 16 h; series mostly up to 96 µM. In a few lines:
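Seeding 2,000 ARE-bla HepG2 cells per well preceded a 5 h incubation at 37 C/5% CO2 and a 16 h compound exposure at 37 C. Beta-lactamase reporter activity was then quantified by fluorescence after 2 h with LiveBLAzer B/G FRET substrate.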

Assay [16] has as its target Nuclear receptor ROR-gamma (Homo sapiens) (UniProt P51449). The assay is described as follows: qHTS assay for small molecule antagonists of the retinoid-related orphan receptor gamma (ROR-gamma) signaling pathway (AID 651802). Further: nearly all actives have a fitted effect of over 60% in size. Further: potency means the concentration at half of the fitted maximal effect. As to conditions: ROR-gamma antagonist cell reporter assay; series mostly up to 92.2 µM. An outline of the steps:
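Antagonism is scored as a fall in luminescence from a RORE-luciferase reporter in CHO cells expressing ROR under a TET-inducible promoter, measured 16hr after doxycycline induction in the presence of compound.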

The nature of assay [17]: qHTS assay for small molecule antagonists of the retinoid-related orphan receptor gamma (ROR-gamma) signaling pathway - cell viability counter screen (AID 720652; active means well fitted curve in the direction sought with a large enough effect in the repeat runs; an effect the other way counts as inactive or inconclusive;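 further: compound exposure lasted 16 hr before ATP read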; further: potency means the concentration at half of the fitted maximal effect). As to conditions: RORgamma reporter cell line viability counter screen; series mostly up to 92.2 µM. An outline of the steps:
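Cytotoxicity is quantified via intracellular ATP (CellTiter-Glo luminescence) in doxycycline-induced CHO ROR response element-luciferase reporter cells treated with compound for 16 hr at 37 C, 5% CO2.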

The target in assay [18] is Cytochrome P450 3A4 (Homo sapiens) (UniProt P08684). Put plainly: qHTS Assay for Inhibitors and Substrates of Cytochrome P450 3A4 (AID 884). Further: nearly all actives have a fitted effect of over 50% in size. Further: potency means the concentration at half of the fitted maximal effect. As to conditions: recombinant CYP3A4, Luciferin-PPXE luminescence; series mostly up to 57.1 µM. In a few lines:
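20 nM human CYP3A4 with 25 uM Luciferin-PPXE (at KM) in 200 mM KPO4, preincubated 10 min with compound; NADPH regeneration started a 60 min RT reaction. Luciferin detected by luminescence, normalized to 57 uM ketoconazole as full inhibition.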

A short description of assay [19]: MultiTox-Fluor Cytotoxicity Assay - LYMP1-002 - Live Cells (AID 955). Further: potency means the concentration at half of the fitted maximal effect. As to conditions: LYMP1-002 lymphoblastoid live-cell protease fluorescence viability; series mostly up to 46.1 µM. An outline of the steps:
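Cytotoxicity in the human lymphoblastoid line LYMP1-002 is measured as loss of live-cell protease activity after 16 h treatment in complete culture medium. AC50 is derived from Hill-equation fits of qHTS concentration-response data.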

Assay [20] addresses Nuclear receptor subfamily 1 group I member 2 (Rattus norvegicus) (UniProt Q9R1A7). Put plainly: qHTS assay for small molecule activators of the rat pregnane X receptor (rPXR) signaling pathway (AID 651751; call rule not given here; further: 0% is about no effect). As to conditions: rPXR reporter cells, luciferase (One-Glo), 24 h.

Structures are written as SMILES. “And” between values parts separate entries of the source, which are not always exact repeats. Equal values may be shown once. A number with no mark means an inactive call. Inconclusive results are not listed. The source made the active and inactive calls. Unless noted, the call rests on the fitted dose curve; in most records, active means well fitted curve in the direction sought with a large enough effect; inconclusive means small, poorly fitted or top-dose-only effect, or another doubt; inactive means no such curve, though single readings can be large; an effect the other way counts as inactive or inconclusive.

Tumor necrosis factor (Homo sapiens), sequence (P01375 whole entry, looked up): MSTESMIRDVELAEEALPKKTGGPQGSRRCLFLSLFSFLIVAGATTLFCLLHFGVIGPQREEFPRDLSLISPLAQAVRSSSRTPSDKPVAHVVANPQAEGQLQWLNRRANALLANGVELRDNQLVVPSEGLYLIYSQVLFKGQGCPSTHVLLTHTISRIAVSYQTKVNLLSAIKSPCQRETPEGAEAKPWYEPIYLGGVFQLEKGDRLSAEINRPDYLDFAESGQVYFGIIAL
Nuclear receptor ROR-gamma (Homo sapiens), sequence (P51449 whole entry, looked up): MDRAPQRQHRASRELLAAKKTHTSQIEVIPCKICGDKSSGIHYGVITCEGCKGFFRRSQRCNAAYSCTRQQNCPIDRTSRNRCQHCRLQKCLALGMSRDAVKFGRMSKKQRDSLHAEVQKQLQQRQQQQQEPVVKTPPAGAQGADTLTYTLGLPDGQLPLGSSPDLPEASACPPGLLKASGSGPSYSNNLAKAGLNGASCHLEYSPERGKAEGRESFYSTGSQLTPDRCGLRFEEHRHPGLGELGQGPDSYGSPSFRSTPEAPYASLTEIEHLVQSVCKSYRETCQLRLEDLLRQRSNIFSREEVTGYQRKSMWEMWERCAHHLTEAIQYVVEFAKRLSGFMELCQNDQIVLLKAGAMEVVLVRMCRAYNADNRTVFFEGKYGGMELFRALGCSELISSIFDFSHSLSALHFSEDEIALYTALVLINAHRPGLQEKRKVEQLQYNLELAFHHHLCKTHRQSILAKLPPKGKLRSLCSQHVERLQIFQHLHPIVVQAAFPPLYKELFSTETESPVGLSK
Glucocorticoid receptor (Homo sapiens), sequence (P04150 whole entry, looked up): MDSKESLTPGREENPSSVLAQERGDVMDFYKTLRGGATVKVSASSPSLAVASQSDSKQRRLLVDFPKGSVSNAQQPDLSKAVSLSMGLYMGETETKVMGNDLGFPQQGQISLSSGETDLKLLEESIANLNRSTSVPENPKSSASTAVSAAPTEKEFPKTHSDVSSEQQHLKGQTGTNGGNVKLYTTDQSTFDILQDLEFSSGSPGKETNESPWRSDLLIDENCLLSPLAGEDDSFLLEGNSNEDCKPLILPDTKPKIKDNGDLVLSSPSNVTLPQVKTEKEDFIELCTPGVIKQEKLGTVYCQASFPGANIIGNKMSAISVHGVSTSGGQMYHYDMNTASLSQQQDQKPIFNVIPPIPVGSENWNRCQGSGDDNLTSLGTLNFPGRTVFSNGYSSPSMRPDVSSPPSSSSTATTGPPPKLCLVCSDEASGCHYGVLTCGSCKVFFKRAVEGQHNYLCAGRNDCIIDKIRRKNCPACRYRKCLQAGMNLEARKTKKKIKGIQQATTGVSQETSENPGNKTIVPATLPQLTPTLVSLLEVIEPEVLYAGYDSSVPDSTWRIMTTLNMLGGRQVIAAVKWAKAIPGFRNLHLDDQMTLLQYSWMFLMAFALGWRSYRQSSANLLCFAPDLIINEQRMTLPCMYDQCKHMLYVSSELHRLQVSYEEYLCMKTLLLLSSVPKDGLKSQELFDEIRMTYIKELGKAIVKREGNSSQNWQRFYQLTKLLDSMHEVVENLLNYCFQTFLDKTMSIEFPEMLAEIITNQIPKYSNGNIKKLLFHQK
Cytochrome P450 3A4 (Homo sapiens), sequence (P08684 whole entry, looked up): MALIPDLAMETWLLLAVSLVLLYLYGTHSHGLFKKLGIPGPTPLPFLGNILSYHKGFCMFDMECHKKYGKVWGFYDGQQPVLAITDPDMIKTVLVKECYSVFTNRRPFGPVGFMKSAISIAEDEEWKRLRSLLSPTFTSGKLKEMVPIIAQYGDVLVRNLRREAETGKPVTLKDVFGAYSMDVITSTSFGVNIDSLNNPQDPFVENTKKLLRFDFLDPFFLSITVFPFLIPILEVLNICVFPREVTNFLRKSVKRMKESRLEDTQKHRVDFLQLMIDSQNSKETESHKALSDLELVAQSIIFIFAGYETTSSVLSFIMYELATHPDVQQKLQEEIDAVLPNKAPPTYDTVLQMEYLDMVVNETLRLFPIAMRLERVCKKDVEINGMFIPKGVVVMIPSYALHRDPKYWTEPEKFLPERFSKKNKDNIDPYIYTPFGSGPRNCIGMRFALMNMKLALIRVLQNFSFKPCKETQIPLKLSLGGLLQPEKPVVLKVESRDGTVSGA
Nuclear receptor subfamily 1 group I member 2 (Rattus norvegicus), sequence (Q9R1A7 whole entry, looked up): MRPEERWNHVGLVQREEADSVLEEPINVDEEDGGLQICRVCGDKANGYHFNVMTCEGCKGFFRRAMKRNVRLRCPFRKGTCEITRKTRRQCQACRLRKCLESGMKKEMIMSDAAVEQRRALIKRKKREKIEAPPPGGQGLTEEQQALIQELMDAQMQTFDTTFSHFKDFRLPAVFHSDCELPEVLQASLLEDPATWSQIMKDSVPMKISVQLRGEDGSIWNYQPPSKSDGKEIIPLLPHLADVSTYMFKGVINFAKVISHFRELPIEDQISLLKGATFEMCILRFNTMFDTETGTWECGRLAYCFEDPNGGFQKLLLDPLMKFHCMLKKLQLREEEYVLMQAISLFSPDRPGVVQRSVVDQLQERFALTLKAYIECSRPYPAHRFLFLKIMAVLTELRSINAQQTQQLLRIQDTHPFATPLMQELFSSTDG

Take `CC/C(=C(\c1ccccc1)c1ccc(OCCN(C)C)cc1)c1ccc(O)cc1`: the figures for the activation in assay [1] and in assay [3] were 5.28% and -5.29%, respectively. The result in [2] was inactive.

With `Nc1ccc2cc3ccccc3cc2c1`, the Potency result in assay [4], in assay [5], in assay [6], in assay [7], in assay [8] and in assay [9] was “inactive” throughout. The Potency entry in [10], in assay [11], in assay [12], in assay [13], in assay [14] and in assay [16] was “inactive” each time. For the same compound, in [17], the Potency entry was “inactive”. Also, the Potency in assay [15] is 2.37 µM (active).

Consider `c1ccc2c(c1)ccc1cc3c(ccc4ccccc43)cc12`, for which the Potency result in [18], in assay [4], in assay [19], in assay [5], in [6] and in assay [7] was “inactive” in each case. The Potency result in assay [8], in assay [9], in assay [10], in assay [11], in [12] and in assay [13] was “inactive” throughout. For the same compound, the Potency result in [14] and in assay [17] was “inactive” throughout.

Take `C=CC(=O)OCC(CO)(COC(=O)C=C)COC(=O)C=C`: the activation is -3.48% and -11.6% in [1]; 2.52% and -1.81% in assay [3]. The outcome in assay [2] was inactive. Also, the max response in [20] was -14.2%.

On to `CCCCCCCC[N+](CCCCCCCC)(CCCCCCCC)CCCCCCCC`, for which the Potency is 12.6 µM (active) in assay [18]; 3.98 µM (active) in assay [4]; 3.98 µM (active) in assay [19]; 10 µM (active) in assay [5]; 7.94 µM (active) in [6]; 7.94 µM (active) in assay [7]. In addition, the Potency in [8] was 3.98 µM (active); in assay [9], 5.01 µM (active); in assay [10], 5.01 µM (active); in assay [11], 5.01 µM (active); in [12], 3.16 µM (active); in assay [13], 3.98 µM (active). Further, the Potency is 3.98 µM (active) in assay [14], 8.41 µM (active) in assay [15], 1.5 µM (active) in assay [16] and 9.44 µM (active) in assay [17]. In addition, the result in assay [2] was inactive. Further, the activation in assay [3] is -8.33%.

Take `O=C(/C=C/c1ccc(O)c(O)c1)OC1C[C@](O)(C(=O)O)C[C@@H](O)[C@H]1O` (stereo partly specified): the Potency result in assay [18], in assay [4], in assay [19], in assay [5], in assay [6] and in assay [7] was “inactive” throughout. The Potency result in assay [8], in assay [9], in assay [10], in [11], in assay [12] and in assay [13] was “inactive” each time. Besides, the Potency entry in assay [14], in assay [16] and in assay [17] was “inactive” in each case. The activation in [1] is 6.81% and -6.91%. Besides, the max response in assay [20] was -2.65% and 8.84%.

As for `O=C1OC2(c3cc(Br)c(O)c(Br)c3Oc3c2cc(Br)c(O)c3Br)c2c(Cl)c(Cl)c(Cl)c(Cl)c21`, the figures for the Potency in assay [18] and in [15] were 20 µM (active) and 66.8 µM (active), respectively. For the same compound, the Potency result in [19], in assay [9], in assay [11], in [13], in [14] and in assay [16] was “inactive” each time. Besides, the activation in assay [1] was 0.908%; in assay [3] it was -2.87%.

Consider `C=C(C)c1ccccc1`, for which the Potency entry in [4], in assay [19], in [5], in assay [6], in assay [7] and in [8] was “inactive” in each case. Besides, the Potency result in [9], in assay [10], in [11], in assay [12], in assay [13] and in assay [14] was “inactive” each time. For the same compound, the Potency entry in assay [16] and in [17] was “inactive” in each case. Further, in assay [2], the result was inactive. Besides, in assay [20], the max response was 0.462%.
